# In the library only some 0.44% were active in any assay of this set; here they are far more common.
# Epigenetic derep – Quantitative High-Throughput Screen for Regulators of Epigenetic Control; murine LDR cells, GFP reporter derepression, 30 h; Potency, µM (titrated, usually from 53.9 µM), without a hit: at the top dose GFP activation, hits mostly activators; actives 0.2% (n = 280,000); AID 1865, 2009; further: potency means the concentration at half of the fitted maximal effect; % of control where 0% means no effect; nearly all actives have a fitted effect of over 60% in size
#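 Readout is the number of GFP-expressing murine LDR cells, counted by cytometry following washing. Cells were treated with compound for 30 h at 37 C; the stably integrated CMV-GFP locus is normally silent.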
# Pin1 inhibitor – qHTS Assay to Find Inhibitors of Pin1; actives 0.009% (n = 390,000); Potency, µM (highest dose often 115 µM), inactives show at the highest dose activity, negative = inhibition, actives largely listed as inhibitors; Pin1 FP peptide displacement, HiFluor488, 10 min; AID 504891, 2011; Peptidyl-prolyl cis-trans isomerase NIMA-interacting 1 (Homo sapiens), Q13526; active means well fitted inhibition curve with a large enough effect in the polarisation, with a control signal flat, not every such curve was filed as active; inconclusive means small, poorly fitted or top-dose-only effect, or effect the other way, or a change in a side signal; inactive means no such curve, though single readings can be large or run the other way; the % refers to the polarisation; further: potency means the concentration at half of the fitted maximal effect; on the % scale 0 is the no-effect control and ±100 the full control effect
# Target sequence (Q13526 whole entry, looked up): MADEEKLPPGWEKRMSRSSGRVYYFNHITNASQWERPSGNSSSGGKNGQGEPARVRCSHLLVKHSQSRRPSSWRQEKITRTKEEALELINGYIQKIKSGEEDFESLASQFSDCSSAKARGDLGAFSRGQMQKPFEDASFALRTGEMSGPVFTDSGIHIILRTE
# Giardia kill – Small Molecules that selectively kill Giardia lamblia: qHTS | Giardia lamblia trophozoite viability | actives 0.15% (n = 340,000) | activity change, % at 7.66 µM, hits read low; in the data active means activity change below about -80%; inconclusive means between about -30% and that limit;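 further: parasites exposed to compound for two days anaerobically before the ATP read; on the % scale 0 is the no-effect control and ±100 the full control effect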
#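 Luminescent ATP signal served as the viability read-out, measured 15-30 min after adding ATP detection reagent to trophozoites that had been incubated with compounds for 48 hrs at 37 deg C anaerobically at 100 cells/well.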
# p53 reactivation – qHTS assay for re-activators of p53 using a Luc reporter. H1299 p53-A138V BP100-luciferase reporter, luminescence, 24 h. Potency, µM (titrated, usually from 92.2 µM), without a hit: at the highest dose activity change, positive = activation, hits mostly activators. actives 0.063% (n = 320,000); further: potency means the concentration at half of the fitted maximal effect; % of control where 0% means no effect; nearly all actives have a fitted effect of over 45% in size
#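 H1299 (p53-null), stable ts p53-A138V + BP100-Luc; 1000 cells/well, Opti-MEM/10% FBS; cpd 4 pt, 1:5; 24 h, 37 deg C, 5% CO2; detection reagent 10 min RT; luminescence.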
# PI4K2A inh – qHTS for small molecular inhibitors of PI4K2A; Phosphatidylinositol 4-kinase type 2-alpha (Homo sapiens), Q9BTU6; purified PI4K2A, ADP-Glo luminescence, 1 h; active compounds read low; activity change, negative = inhibition, % at 76.9 µM; actives 0.13% (n = 420,000); AID 1346378, 2018; in the data active means activity change below about -50%; inconclusive means mostly about -30% to -49%;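 further: -100% = wells without enzyme as full effect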
#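 Compounds are screened against recombinant PI4K2A using PI as substrate and ATP, the latter dispensed at 300 microM. Reactions run one hour at ambient temperature before ADP-Glo detection; full inhibition defined by wells lacking enzyme.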
# B2AR arrestin – qHTS assay of beta-arrestin-biased ligands of beta2-adrenergic receptor. Beta-2 adrenergic receptor (Homo sapiens), P07550. beta-arrestin recruitment to beta2AR, cell-based reporter. Potency, µM (titrated, usually from 46.1 µM), inactives show at the top dose activation, actives largely listed as activators. actives 0.02% (n = 330,000);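 further: potency means the concentration at half of the fitted maximal effect; 0% = DMSO controls and full agonism = EC100 isoproterenol or metaproterenol; nearly all actives have a fitted effect of over 65% in size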
# * hit, by the source's call; ? = inconclusive; . = not tested or not shown. Unless noted, the call rests on the fitted dose curve; in most records, active means well fitted curve in the direction sought with a large enough effect; inconclusive means small, poorly fitted or top-dose-only effect, or another doubt; inactive means no such curve, though single readings can be large; an effect the other way counts as inactive or inconclusive.
SMILES,Epigenetic derep,Pin1 inhibitor,Giardia kill,p53 reactivation,PI4K2A inh,B2AR arrestin
Cc1ccccc1-c1nc2c3ccccc3nc(=S)n2[nH]1,.,21.5%,-23.2,5.0%,10.0,10µM*
COc1cc(F)c(S(=O)(=O)N2CCN(S(=O)(=O)c3cccc(N)c3)CC2)c(F)c1,.,2.6%,.,.,.,.
COc1cc2ccccc2cc1C(=O)Nc1ccc(N2CCN(C)CC2)cc1,1.0%,?,23.0,20µM*,-5.2,0.4%
c1ccc(COc2ccc(OCCCCN3CCCC3)cc2)cc1,-0.9%,1.6%,-11.9,11.2µM*,2.1,0.2%
Nc1ccc(-c2cnc[nH]2)cc1[N+](=O)[O-],0.5%,0.2%,-4.7,5.3%,-50.6*,-0.5%
COC(=O)Cc1ccc2sc(-c3ccccc3)nc2c1,-1.8%,3.7%,?,?,-62.3*,-1.9%
Cn1cncc1CNc1ncnc2ccc(-c3ccc4c(c3)OCO4)cc12,.,-0.1%,.,.,.,.
C/C(=N/NC(=O)c1cccs1)c1c(C)[nH]n(-c2nc3ccccc3s2)c1=O,-3.2%,-0.6%,?,?,-65.8*,-0.2%
NC(=O)C1CCN(c2nc(-c3ccc(OC(F)(F)F)cc3)cs2)CC1,.,-19.2%,.,.,.,.
O=C(Nc1ccc(-c2nc3cccnc3s2)cc1)C1CCCO1 (stereo not drawn),-1.7%,-2.7%,?,.,-57.5*,-0.5%
COc1ccc(OC)c(S(=O)(=O)N2CCN(S(=O)(=O)c3ccc4c(c3)OCCO4)CC2)c1,.,-1.4%,.,.,.,.
O=C1S/C(=C\c2ccc(O)c([N+](=O)[O-])c2)C(=O)N1Cc1cccc([N+](=O)[O-])c1,1.1%,?,-81.5*,-4.7%,1.8,0.1%
O=C(NCc1ccco1)C1CCN(S(=O)(=O)N2CCOCC2)CC1,-1.2%,-6.0%,-1.9,6.1%,-85.0*,0.5%
COc1cccc(C2c3c(ncn(-c4ccncc4)c3=N)Oc3ccc4ccccc4c32)c1 (stereo not drawn),.,8.0%,.,.,.,.
Cc1ccc(N=Cc2sc(O)c3ccccc23)cc1,15.8µM*,?,16.4,?,9.4,-0.8%
COc1cc(C(=O)Oc2c(CN3CCOCC3)cc(Cl)c3cccnc23)cc(OC)c1OC,?,-6.8%,25.3,1.0%,-21.5,3.55µM*
Cc1ccc(C(=O)c2c3ccc(C(F)(F)F)cc3[n+]([O-])n2CCCN)cc1,.,2.3%,-89.8*,?,2.5,-1.2%
COc1ccc(C2Nc3ccccc3C(=O)N2Cc2ccccc2)cc1COc1ccc(C#N)cc1 (stereo not drawn),.,15.3%,.,.,.,.
Cc1ccc(OC(=O)COc2ccccc2C)c(-n2nc3ccccc3n2)c1,7.0%,1.7%,-3.5,39.8µM*,0.9,-0.7%
C=CCN1C(=O)/C(=C2/Sc3ccc(OC)cc3N2C)SC1=Nc1cccc(O)c1,10µM*,?,-18.1,-0.3%,0.7,0.1%
O=[S+]([O-])(c1c(F)cccc1F)N1CCN([S+](=O)([O-])c2cccc3nonc23)CC1,.,1.4%,.,.,.,.
CCCCn1c(O)c(N=Nc2ccccc2O)c2ccccc21,.,?,-19.0,39.8µM*,14.2,-0.5%
CN1CCc2c(sc(NC(=O)CSc3ccc(F)cc3)c2-c2nc3ccccc3s2)C1,3.16µM*,?,2.7,.,1.4,.
O=C(CCc1ccccc1)Nc1ncnc2c1C(c1ccccc1)c1c(ccc3ccccc13)O2 (stereo not drawn),.,50.1%,.,.,.,.
Cc1cc(N)n2nc(-c3ccccc3)cc2n1,5.4%,-1.2%,?,?,-53.7*,-0.1%
c1ccc(P(c2ccccc2)c2cnc3ccccn23)cc1,.,-1.2%,.,.,.,.
Cc1csc(NC(=O)c2cn3ccccc3n2)n1,0.1%,1.1%,?,-8.3%,-55.5*,0.1%
Cc1ccc(OC(=O)COc2ccccc2)c(-n2nc3ccccc3n2)c1,-4.6%,-4.1%,-5.6,?,6.6,0.1%

# Screening data as filed in PubChem.
